Common to all, as to experiment: qHTS profiling for inhibitors of Plasmodium falciparum proliferation (AID 504749); note: nearly all actives have a fitted effect of over 60% in size
What all share (conditions): P. falciparum in erythrocytes, SYBR Green DNA, 72 h; series mostly up to 28.7 µM
(Quantitative high-throughput screening tests each substance at several concentrations.)

One experiment concerns N140. The method in brief:
(§1)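 P. falciparum-infected erythrocytes (0.3% parasitemia, 2.5% hematocrit) incubated with compound 72 h at 37 C, 5% CO2. Parasite DNA detected by SYBR Green after lysis, overnight at room temperature; normalised to 0.29 uM artemisinin and DMSO.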

In the next experiment the test system is P94_40. In outline: as §1
A further experiment concerns PAD. In outline: as §1
The subject of the next experiment is PC49. The method in brief:
as §1

The next experiment relates to SC27B. In outline:
as §1

Another experiment concerns TAB113. The method in brief:
as §1

A further experiment deals with P93_24. The method in brief:
as §1

The subject of a further experiment is PC15. In outline:
as §1

For a further experiment, the system named is PC26. In outline: as §1
For the next experiment, the system named is TAB109. In outline:
as §1

For nine compounds, Potency results are on record in PubChem BioAssay (NCATS).

Inconclusive results are not listed. The source made the active and inactive calls. Calls come from the whole dose curve; as a rule, active = well fitted inhibition curve with a large enough effect; inconclusive = small, poorly fitted or top-dose-only effect; inactive = flat fitted curve, though single readings scatter.
Potency is the fitted concentration of half-maximal effect.

As to `OCc1cc(C(O)CNCCCCCCOCCCCc2ccccc2)ccc1O` (stereo unspecified), the Potency result in the experiment on N140, in the experiment with P94_40, in the experiment on PAD, in the experiment with PC49, in the experiment with SC27B and in the experiment on TAB113 was “inactive” each time.
Regarding `CSc1ccc2c(c1)C(N1CCN(C)CC1)Cc1ccccc1S2` (stereo unspecified), in the experiment with P93_24, the Potency was 11.2 µM (active). The Potency result with PC15 and in the experiment on PC49 was “inactive” each time.
In the case of `CN1CCCCC1CCN1c2ccccc2Sc2ccc(S(C)=O)cc21` (stereo unspecified), the Potency entry in the experiment with PAD, in the experiment with PC49 and in the experiment with TAB113 was “inactive” each time.
Turning to `CC(C)(C)C(=O)C(Oc1ccc(Cl)cc1)n1ccnc1` (stereo unspecified), the Potency in the experiment with N140 was 8.91 µM (active); in the experiment on P93_24, 5.01 µM (active); in the experiment with P94_40 it was 7.94 µM (active); with PAD, 8.91 µM (active); in the experiment on PC26 it was 16.9 µM (active); in the experiment with TAB109 it was 10 µM (active). Further, the Potency in the experiment on TAB113 is 10 µM (active).
Consider `CCOC(CN1CCN(CC(C)C(=O)c2ccccc2)CC1)c1ccccc1` (stereo unspecified), for which the Potency entry in the experiment on N140, in the experiment on PAD, in the experiment on PC15, in the experiment with PC49 and in the experiment on SC27B was “inactive” throughout.
Take `CC(C(O)c1ccc(O)cc1)N1CCC(Cc2ccccc2)CC1` (stereo unspecified): in the experiment on P93_24, the Potency is 11.2 µM (active). Also, the Potency result in the experiment on PC49 is “inactive”.
With `CN1CCC[C@@H]1Cc1c[nH]c2ccc(CCS(=O)(=O)c3ccccc3)cc12`, the Potency result in the experiment on SC27B and with TAB113 was “inactive” throughout.
Regarding `C[C@]12C[C@H](O)[C@H]3[C@@H](CCC4=CC(=O)CC[C@@]43C)[C@@H]1CC[C@@H]2C(=O)CO`, the Potency result in the experiment with PC15 and in the experiment with PC26 was “inactive” each time.
As to `Cc1c(O)cccc1C(=O)N[C@@H](CSc1ccccc1)[C@H](O)CN1C[C@H]2CCCC[C@H]2C[C@H]1C(=O)NC(C)(C)C`, the Potency is 7.94 µM (active) in the experiment on N140; 8.91 µM (active) with P93_24; 10 µM (active) in the experiment on P94_40; 10 µM (active) in the experiment with PAD; 7.94 µM (active) with SC27B; 12.6 µM (active) in the experiment on TAB113.
